Experimental data published in PubChem BioAssay (NCI).
Compounds without any hit were thinned out: in the full panel of roughly 83,000, 20% have a hit.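 Each cell line was grown in a 96-well plate and treated with one concentration of compound for 48 hours. Values below 10 were considered active.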 Activity calls are given as the source filed them.

The compounds below were run on HS 578T breast (assay: NCI-60 one-dose screen, 48 h (100 = growth as untreated, 0 = no growth, -100 = all killed)). Conditions: 10 µM.

Structure (SMILES) | growth
NN1C(=O)CSC1=S | 101% (inactive)
CC12O[C@H](C[C@@H](OC(=O)CCC(=O)O)[C@H]1O)n1c3ccccc3c3c4c(c5c6ccccc6n2c5c31)C(=O)NC4=O | 19.2% (inactive)
C=C1[C@@H](O)C[C@H]2C(C)(C)C[C@H](Cl)C[C@]2(C)[C@H]1C[C@H](O)[C@H]1CC(=O)NC1=O | -15.7% (active)
COC(=O)[C@H](Cc1ccccc1)NC(=O)[C@@H](OC)[C@@H]1Cc2cc3cc(OC4CC(OC5CC(O)C(O)C(C)O5)C(O)C(C)O4)c(C)c(O)c3c(O)c2C(=O)[C@H]1OC1CC(OC2CC(OC3CC(C)(O)C(O)C(C)O3)C(O)C(C)O2)C(O)C(C)O1 (some centres not stated) | -16.7% (active)
CCOC(=O)C1=C(C)N=C2Sc3cccc(OC)c3N2[C@H]1c1ccccn1 | 91.9% (inactive)
CNC(=O)c1cc(Oc2cccc3nc(Nc4ccc(Oc5ccccc5)cc4)ccc23)ccn1 | 81.9% (inactive)
COc1ccc(-c2nc(N)ncc2Oc2ccccc2OC)c(O)c1 | 36.2% (inactive)
CSc1nc2ncncc2[nH]1 | 74.8% (inactive)
Nc1c2c(c(O)c3c1=C(CO)C=N3)=NCCS2=O (configuration not stated) | 1.72% (active)
CC(C)=CCc1cc2c(cc1O)C1=C(C(=O)C3=C(NCCS3(=O)=O)C1=O)C(C=C(C)C)O2 (configuration not stated) | 73.5% (inactive)
CC/C=C\C[C@H]1C/C=C2/C(=O)C=C[C@@H]2C/C=C\CCCC(=O)O1 | 36.4% (inactive)

What follows are compounds tested on NCI/ADR-RES ovarian in the same assay as above. Conditions: 10 µM unless noted.

Structure (SMILES) | growth
CO/C=C/C(=O)c1cc2cnc3c(=N)cc(NC(=O)C(C)C)c([nH]1)c23 | -9.63% (active)
Cc1cc2c(-c3nc4ccccn4c3Nc3cccc4ccccc34)c(O)c(O)cc2c(O)c1-c1c(C)cc2c(-c3nc4ccccn4c3Nc3cccc4ccccc34)c(O)c(O)cc2c1O | 81.6% (inactive)
Cc1cc(N2CCOCC2)nc(N(CCNc2ccnc3cc(Cl)ccc23)Cc2cccs2)n1 | 34.1% (inactive)
CCCCCCCC(=O)SCC/C=C/[C@@H]1CC(=O)NCc2cc(ccn2)C2=N[C@@](C)(CS2)C(=O)N[C@@H](C(C)C)C(=O)O1 | 4.18% (active)
Cc1sc2c(c1C)c(=O)nc1c(-c3nc4ccccc4s3)n[nH]n12 | 93.7% (inactive)
CC(C)(C)CC(C)(C)Nc1c(-c2c(O)c3ccccc3oc2=O)nc2c(Cl)cc(C(F)(F)F)cn12 | 108% (inactive)
CCOc1cccc(/C=N/NC(=O)c2ccccc2Nc2ccnc(C(F)(F)F)c2)c1O | -0.31% (active)
Cc1cc2c(-c3nc4ccccn4c3NC3CCCCC3)c(O)c(O)cc2c(O)c1-c1c(C)cc2c(-c3nc4ccccn4c3NC3CCCCC3)c(O)c(O)cc2c1O | 71.9% (inactive)
C=CCC(=O)N[C@H](/C=C/C(=O)O)Cc1ccc(-c2cc(Cl)cc(Cl)c2)cc1 | 107% (inactive)
CN1CCN(c2nc(NCCNc3ccnc4cc(Cl)ccc34)c3ccccc3n2)CC1 | 85.5% (inactive)
C[C@@H](C[C@H](CCO)c1cc(C(F)(F)F)cc(C(F)(F)F)c1)c1ccc2ccccc2c1 | 85.3% (inactive)
C=C1C(=O)O[C@H]2[C@H]1CC/C(Cn1cc(-c3cc(C)c(C)cc3C)nn1)=C\CC[C@@]1(C)O[C@@H]21 | 5.12% (active)
COc1ccc2c(CCCc3ccc(Cl)cc3Cl)c3[n+](cc2c1OC)CCc1cc2c(cc1-3)OCO2 | 76.4% (inactive)
CCN1CCN(c2cc(C)nc(N(CCCNc3ccnc4cc(Cl)ccc34)Cc3ccc4c(c3)OCO4)n2)CC1 | 14.2% (inactive)
O=C1CC(c2ccc(Cl)cc2)c2ncn(-c3cccc(Cl)c3)c2N1 (configuration not stated) | 26.5% (inactive)
Cc1ccccc1Nc1nc2nonc2nc1Nc1cccc(C)c1C | 56.5% (inactive)
Fc1ccc(NCc2cn(-c3ccccc3)nc2-c2ccc(OCc3ccccc3)cc2)cc1Cl | 95.4% (inactive)
CCCCCCCC(=O)SCC/C=C/[C@@H]1CC(=O)NCc2cccc(n2)C2=N[C@@](C)(CS2)C(=O)N[C@@H](C(C)C)C(=O)O1 | 6.46% (active)
COC(=O)C1CCc2sc3ncnc(Nc4cn[nH]c4C(=O)Nc4ccc(CN5CCN(C)CC5)cc4)c3c21 (configuration not stated) | 54.4% (inactive)
C=CC(=O)N(C)[C@H]1C[C@H]2OC(C)(C1OC)n1c3ccccc3c3c4c(c5c6ccccc6n2c5c31)C(=O)NC4 (some centres not stated) | -1.79% (active)
Cc1cc(N(CCNc2ccnc3cc(Cl)ccc23)Cc2ccc3c(c2)OCO3)nc(N2CCN(C)CC2)n1 | 40.9% (inactive)
